FLuc modulator: counter-screen for miR-21 project: firefly luciferase inhibitors or activators; P08659; purified FLuc, Km substrates, luminescence inhibition; Potency, µM (doses to about 57.5 µM), without a hit: at the top dose activity change, negative = inhibition, most hits filed as inhibitors; 360,000 tested, 6.9% active; AID 588342;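 note: plate controls were vehicle for no effect and reference inhibitor for full effect; nearly all actives have a fitted effect of over 55% in size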
Target sequence (P08659 whole entry, looked up): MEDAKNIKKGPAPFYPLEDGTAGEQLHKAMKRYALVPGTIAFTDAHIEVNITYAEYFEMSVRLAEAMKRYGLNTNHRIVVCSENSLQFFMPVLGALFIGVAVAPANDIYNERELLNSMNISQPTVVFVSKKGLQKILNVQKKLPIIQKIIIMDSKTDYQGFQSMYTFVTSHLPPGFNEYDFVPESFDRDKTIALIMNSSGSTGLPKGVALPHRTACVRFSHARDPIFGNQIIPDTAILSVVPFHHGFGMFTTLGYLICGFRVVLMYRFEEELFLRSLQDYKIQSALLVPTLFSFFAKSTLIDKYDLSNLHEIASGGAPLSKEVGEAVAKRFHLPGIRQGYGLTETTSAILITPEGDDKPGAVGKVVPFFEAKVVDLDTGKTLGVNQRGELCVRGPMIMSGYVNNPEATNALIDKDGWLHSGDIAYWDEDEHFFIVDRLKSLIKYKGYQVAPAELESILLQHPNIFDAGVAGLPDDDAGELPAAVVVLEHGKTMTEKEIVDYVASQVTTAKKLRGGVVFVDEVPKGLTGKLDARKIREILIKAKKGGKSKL
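Purified P. pyralis luciferase (10nM final) with 10uM D-luciferin and 10uM ATP (Km levels) in 50mM Tris acetate pH 7.5, 10mM Mg acetate, 0.01% Tween-20, 0.05% BSA; qHTS 6-point titration, ~60 µM downward; luminescence read.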
p53 reactivator: mutant p53 re-activation in reporter cells. H1299 p53-A138V BP100-luciferase reporter, luminescence, 24 h. Potency, µM (titrated, usually from 92.2 µM), inactives show at the highest dose activity change, positive = activation, actives largely listed as activators. 320,000 tested, 0.063% active. AID 504706; note: % of control where 0% means no effect; nearly all actives have a fitted effect of over 45% in size
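p53-null H1299 cells stably carrying temperature-sensitive p53-A138V and a BP100-luciferase reporter were pinned with compounds (4-point, 1:5 series) and held 24 hrs at 37 deg C. Luminescence was read 10 min after detection reagent.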
SMN2 splice up: increases expression of the SMN2 splice variant. Potency, µM (doses to about 46.1 µM), for inactives: at the top dose activity change, positive = activation, hits mostly activators. 210,000 tested, 2.8% active. HEK293 SMN2-luciferase splicing reporter, luminescence, 30-36 h. AID 1458; note: % of control where 0% means no effect; nearly all actives have a fitted effect of over 55% in size
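HEK293 cells carry an SMN2 […]–luciferase reporter in which exon 7 inclusion puts luciferase in frame. Cells were plated 10-12 h before compound addition, then incubated 30-36 h at 37C. ONE-Glo luminescence was read; sodium butyrate at 4.5 mM final served as control.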
Rab9 promoter act: activates the Rab9 promoter; Huh7 Rab9 promoter-luciferase reporter, luminescence, 24 h; Potency, µM (series often up to 9.22 µM), without a hit: at the highest dose activation, negative = inhibition, usual class: activators; 320,000 tested, 2.8% active; AID 485297; note: % of control where 0% means no effect; nearly all actives have a fitted effect of over 60% in size
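Using Huh7 cells stably transfected with Rab9 promoter–luciferase, compounds were incubated 24 h at 37 °C, 5% CO2; luciferase luminescence was read 10 min after reagent addition.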
ELG1 genotoxic: inducers of genotoxicity in HEK293T ELG1-luciferase cells; HEK293T ELG1-luciferase reporter, luminescence, 16 h; Potency, µM (titrated, usually from 46 µM), inactives show at the highest dose activity change, positive = activation, most hits filed as activators; 330,000 tested, 1.3% active; AID 504466; note: % of control where 0% means no effect; nearly all actives have a fitted effect of over 60% in size
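HEK293T cells expressing luciferase-tagged ELG1 were exposed to compound or DMSO vehicle for 16 hr at 37 °C and 5% CO2. Luciferase activity was then measured with ONE-Glo after 30 min at room temperature.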
NPC1 promoter act: activators of NPC1 promoter; Potency, µM (titrated, usually from 9.22 µM), inactives show top-dose activation, usual class: activators; 320,000 tested, 2.4% active; Huh7 NPC1 promoter luciferase reporter, 24 h; note: % of control where 0% means no effect; nearly all actives have a fitted effect of over 60% in size
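Cells: Huh7 expressing luciferase under the NPC1 promoter, 1500/well. Seeded 2 h, compound added, incubated 24 h at 37 °C. Luciferase reagent, 10 min ambient, then luminescence.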
* marks the source's active call; other numbers are inactive results; ? = inconclusive; . = no result shown; [ ] = another dose, or the depositor's remark. An excerpt weighted towards active compounds, which were near 7.3% of everything screened. Calls come from the whole dose curve; as a rule, active = well fitted curve in the direction sought with a large enough effect; inconclusive = small, poorly fitted or top-dose-only effect, or another doubt; inactive = no such curve, though single readings can be large; an effect the other way counts as inactive or inconclusive. Potency is the fitted concentration of half-maximal effect.

SMILES	FLuc modulator	p53 reactivator	SMN2 splice up	Rab9 promoter act	ELG1 genotoxic	NPC1 promoter act
CCCS(=O)(=O)N1CC(=O)N(c2ccccc2F)C(C)(C(=O)NC2CCCCCC2)C1 (stereo unspecified)	4%	.	.	.	.	.
O=C1CC(c2ccc3c(c2)OCCO3)Oc2ccc([N+](=O)[O-])cc21 (stereo unspecified)	0.27µM*	36%	.	0.56µM*	0.65µM*	?
COc1ccc(NC(=O)c2c(F)c(F)c(F)c(F)c2F)cc1Cl	5%[2.3 µM]	2%	?	0%	-4%	4%
COc1ccc(-c2cc(C(=O)Nc3c(C)n(C)n(-c4ccccc4)c3=O)c3ccccc3n2)cc1OC	21µM*	-3%	.	1%	-6%	-1%
Cc1cccc(-n2nnnc2SCC(=O)c2cc(C)n(Cc3ccco3)c2C)c1	-12%	11%	-22%	9%	5%	11%
O=[N+]([O-])c1cc(C(F)(F)F)ccc1NCCc1c[nH]c2ccc(O)cc12	-11%	3%	-16%	-1%	-5%	-1%
COc1ccc2c(c1)C(=O)[C@@H](OC(=O)NC1CCCC1)[C@H](c1ccc(OC)c(Br)c1)O2	.	.	2%	.	.	.
O=C(CSc1ccc2ccccc2n1)c1ccc2c(c1)OCO2	?	11%	-42%	16%	21µM*	16%
CN(Cc1ccccc1)S(=O)(=O)c1ccc2[nH]cc(C(=O)NCC3CCCO3)c(=O)c2c1 (stereo unspecified)	11µM*	?	12%	2.8µM*	?	3.2µM*
CCOC(=O)c1ccccc1N/C=C/C(=O)c1cccs1	?	16µM*	.	?	2%	11%
CCN(CC)c1ccc(/C=N/NC(=O)Cc2cccs2)c(O)c1	?	?	-93%	-39%	?	-30%
COCCNC(=O)c1ccccc1NC(=O)C1COc2ccccc2O1 (stereo unspecified)	-1%	5%	-3%	7%	1%	-2%
COc1ccccc1/C=N/NC(=O)c1ccc2c(c1)OCO2	6.7µM*	?	.	18%	8%	12%
CC1CCN(C(=O)COC(=O)c2ccc3c(c2)OCO3)CC1	17µM*	13%	21%	3.5µM*	?	?
O=C1C=C(Nc2ccc(O)cc2)C(=O)c2ccccc21	5.4µM*	?	.	?	?	1%
COc1cc(O)c2c(=O)c(-c3ccc(O[C@@H]4O[C@H](CO)[C@@H](O)[C@H](O)[C@H]4O)cc3)coc2c1	17µM*	25%	.	4µM*	?	1.6µM*
C=C(C(=O)OC)C(NC(=O)OC)c1ccccc1 (stereo unspecified)	.	.	-3%	.	.	.
COc1cc(/C=N/NC(=O)c2ccccc2)ccc1O	?	4%	9%	27%	?	-1%
CCc1cc2ccccc2nc1Cl	-12%	-1%	5%	-5%	-1%	-1%
CCCCC(=O)N1CCN(c2nc3ccc(OCC)cc3s2)CC1	13µM*	3%	.	4%	-7%	0%
Cn1c(-c2cccs2)nc2ccccc21	?	24%	13µM*	2.5µM*	8%	4µM*
c1ccc(Oc2ccc(-c3ccn[nH]3)cc2)cc1	11µM*	?	.	3.2µM*	?	?
Cc1ccc(/C=C/C2=NN(C)C(=O)CC2)cc1	6.7µM*	26%	11µM*	0.89µM*	?	3.5µM*
Nc1nnc(SCC(=O)c2ccccc2)s1	-15%	16%	19%	18%	11%	10%
CCCCc1nc2c(c3c1C[C@H](C)OC3)CN(S(=O)(=O)c1ccc(C)cc1)CC2	.	.	-10%[9.22 µM]	.	.	.
SMILES	FLuc modulator	p53 reactivator	SMN2 splice up	Rab9 promoter act	ELG1 genotoxic	NPC1 promoter act
Cc1ccc(SCc2nc(-c3ccc(C(=O)NCc4ccccc4Cl)cc3)oc2C)cc1	4%	.	.	.	.	.
O=C(Nc1ccc(S(=O)(=O)N2CCCC2)cc1)c1cc(F)c(F)cc1Cl	-5%	-4%	.	-2%	-6%	1%
Cc1cc(C)c(NC(=O)C2CCN(C(=O)N3CCOc4ccccc43)CC2)c(C)c1	4%	.	.	.	.	.
CCOc1ccc(/C=N/Nc2cc(C)nc(N3CCOCC3)n2)cc1	1.3µM*	2%	.	19%	3%	23%
Cc1ccc(-n2nnc(-c3nccn3C)n2)cc1	1.3µM*	2%	.	0.35µM*	1.8µM*	0.5µM*
COc1ccc(-c2csc(NC(=O)c3ccco3)n2)cc1	9.5µM*	?	7.9µM*	2.2µM*	16%	2.8µM*
Cc1ccc(-c2nn3c(=O)cc(CN4CCN(C(=O)/C=C/c5ccccc5)CC4)nc3s2)cc1	3%	.	.	.	.	.
Cc1ccc(C(=O)Nc2ccc(NC(=O)c3ccc(C)o3)cc2)o1	-19%	0%	.	0%	5%	-7%
O=C(Nc1ccc(O)c(C(=O)O)c1)c1cccc(NC(=O)c2ccco2)c1	11µM*	.	.	-5%	-1%	-1%

Source: PubChem
